Data on 54 molecules can be found in ChEMBL document CHEMBL4513216, “Probing the Open Global Health Chemical Diversity Library for Multistage-Active Starting Points for Next-Generation Antimalarials” (ACS Infect Dis, 2020).

The structures appear in SMILES notation. Out of some 65,000 compounds screened, about 2,100 (3.2%) showed an effect of 50% or more. The median lay at about -52%. Shown is part of a subset that was picked to be rich in strong results.

This assay relates to Plasmodium falciparum. Put plainly: Screen against P. falciparum Asexual Blood Stage (ABS), at 5uM. The assay is classed as functional, Dd2. The following applies: tested at 5 uM.
With `COc1ccccc1C1(CNCc2ccc([S+](C)[O-])cc2)CC1` (centres undefined), the INHIBITION was found to be 69.5%.

Regarding `COC(=O)c1cc(C(=O)N2CCC(C)CC2)n(-c2ccccc2)n1`, the INHIBITION is reported as 43.3%.

`OCC1(Cc2ccccc2F)CCCN(c2ccc3ccccc3n2)C1` (centres undefined): the INHIBITION is listed as -37.1%.

Consider `COCC(=O)Nc1ccc(-c2noc([C@@H]3CCCN3)n2)cn1`, for which the INHIBITION came out at 52.6%.

For `Fc1ccc(CN2CCc3ncnc(C4CCOC4)c3CC2)cc1` (centres undefined), the INHIBITION is -78.8%.

As for `O=C(c1cnc2[nH]c(=O)[nH]c(=O)c2c1)N1CCCC1C1CCCCC1` (centres undefined), the INHIBITION is 0.342%.

With `CC(O)(CN1CCC2(CC1)OCCO2)c1cccc(C(F)(F)F)c1` (centres undefined), the INHIBITION is given as -7.98%.

As to `CCCc1cc(N2CCC(NC3CCC(O)CC3)CC2)nc(C)n1` (centres undefined), the INHIBITION came to -161%.

In the case of `O=C(Cn1cc(I)cn1)N1CCCCCC1`, the INHIBITION is given as -34.7%.

`CN(CCN1CCOC1=O)CC(=O)Nc1ccc(Cl)c(C(F)(F)F)c1`: the INHIBITION was -56.7%.

With `CCn1ccnc1CN(C)c1cc(C2CCCNC2)nc(C)n1` (centres undefined), the INHIBITION is given as -33.9%.

Turning to `Cc1cc(C(=O)NCC(F)(F)F)c2c(C3CCNCC3)noc2n1`, the INHIBITION was -42.4%.

For `CCCn1cc(CNCC(c2ccc(C)s2)N2CCOCC2)cn1` (centres undefined), the INHIBITION was 56.8%.

In the case of `CCn1cc(C(=O)N2CCCC(c3noc(C)n3)C2)cn1` (centres undefined), the INHIBITION is recorded as -71.8%.

Consider `COc1ccc(CNCc2c(C(C)C)nn(C)c2N(C)C)cn1`, for which the INHIBITION is recorded as -26.4%.

As to `CCN(CC)C(=O)CCc1nc(-c2cnn3c(C)cc(C)nc23)no1`, the INHIBITION is -59.8%.

With `CN(C)C[C@@H]1CCC[C@@H]2CN(c3cccnc3)C[C@@H]21`, the INHIBITION amounted to 56.4%.

Regarding `CC(CNC(=O)C1(c2ccc(F)cc2)CC1)CN1CCCC1=O` (centres undefined), the INHIBITION is reported as 11.4%.

Regarding `COCCN1CCC(CNCc2c[nH]nc2C(C)(C)C)CC1`, the INHIBITION is -130%.

For `CC(C)c1ncc2c(n1)CN(CC(=O)Nc1ccncc1)CC2`, the INHIBITION was -23.6%.

As to `Cc1ccsc1CN1CCc2c(nc(N3CCCCC3C)[nH]c2=O)C1` (centres undefined), the INHIBITION is on record as -14.7%.

On to `Cc1n[nH]c(C)c1C1COCCN1C(=O)c1ccccc1` (centres undefined), for which the INHIBITION was -119%.

For `Fc1ccccc1CN1CCCC(NC2CCOCC2)C1` (centres undefined), the INHIBITION is on record as -11.9%.

Turning to `COCC1Cn2nnc(-c3cnn(C)c3)c2CN1Cc1ccco1` (centres undefined), the INHIBITION is -88.9%.

Regarding `O=C(Cc1ccccn1)N1CCc2c(O)nc(-c3cnccn3)nc2C1`, the INHIBITION is -157%.

Regarding `Cc1[nH]c(=O)[nH]c(=O)c1CN1CCCC(CCc2ccc(F)cc2F)C1` (centres undefined), the INHIBITION was 52%.

In the case of `O=C(C1CC1)N1CC[C@H](c2nc3ccccc3o2)C1`, the INHIBITION worked out at 50.1%.

As to `N#Cc1cccc(OCCN2CCCC2C(=O)N2CCSCC2)c1` (centres undefined), the INHIBITION is on record as 51.9%.

Regarding `CCOCC1CN(Cc2cccnc2OC)Cc2cnn(C)c21` (centres undefined), the INHIBITION is given as -60.6%.

As to `OCC1CCN(C[C@@H]2CN(C3Cc4ccccc4C3)C[C@@H]2CO)CC1`, the INHIBITION was found to be 66.4%.

Take `CC(C)n1nc(CN2CCOCC2)c2c1CN(C(=O)c1ccno1)C2`: the INHIBITION came out at -44.4%.

As to `O=C(CN1CCOCC1)N(c1ccccc1)c1ccccc1`, the INHIBITION was -110%.

As for `COc1ccc(F)c(CN2CCCC(O)(CNCc3ncc[nH]3)C2=O)c1` (centres undefined), the INHIBITION was -93.5%.

As for `Cc1c(C)n(CC(O)CN2CCC(O)CC2)c2c(Cl)cccc12` (centres undefined), the INHIBITION came out at 44.9%.

For `Fc1ccc(CNCc2nnc3n2CC(C(F)(F)F)CC3)c(F)c1` (centres undefined), the INHIBITION was -35%.

Turning to `CSc1ncccc1C(=O)N1CCCC1c1ccc(C(=O)N(C)C)s1` (centres undefined), the INHIBITION is -53.6%.

Regarding `NC(=O)CCNCc1c(Cl)cccc1N1CCCC1`, the INHIBITION amounted to 66.4%.

Regarding `CC(C)(C)[S+]([O-])CCNC(=O)c1ccc(Cl)c2cccnc12` (centres undefined), the INHIBITION is recorded as -46.8%.

As to `CCc1nc(NCCc2c(C)nn(CC)c2C)c2cnn(C)c2n1`, the INHIBITION was -95.2%.

In the case of `CN(C)C1CCCN(Cc2cccc(Cn3cccn3)c2)CC1` (centres undefined), the INHIBITION stood at 34%.

`CC(C)Oc1ccc(CN2CCC(c3n[nH]c4ncccc34)CC2)cc1`: the INHIBITION is recorded as -69.9%.

In the case of `CN(C)c1ccc(CNC2=NCCCN2)cc1`, the INHIBITION is -56.7%.

For `O=C(NCc1ccco1)c1cc(N2CC[C@@H](O)C2)ccn1`, the INHIBITION is listed as -217%.

In the case of `CCc1cc(N2CCS(=O)(=O)CC2)n2nc(C)c(C)c2n1`, the INHIBITION is -16.5%.

Turning to `CN(C)CC(=O)N1CC2(CCN(C(=O)Nc3ccccc3)C2)C1`, the INHIBITION came to 50%.

As to `Cc1ccc(CN2C[C@@H]3C[C@H](C(=O)Nc4cccnc4)[C@H](C2)O3)cc1`, the INHIBITION is listed as 41.3%.

Regarding `NC(=O)CN1CCC(c2cncc(-c3cccc(Cl)c3)n2)CC1`, the INHIBITION is listed as 67.6%.

`CN(C)c1nc2c(c(N(C)Cc3n[nH]c4c3CCCCC4)n1)CCNC2`: the INHIBITION is listed as 40%.

Regarding `COCc1noc(CNc2nc(C3CCCC3)nc3c2CCNCC3)n1`, the INHIBITION is on record as 27.3%.

Turning to `Cc1cc2n(n1)CC(CNC1CCN(Cc3ccccn3)CC1)CN2` (centres undefined), the INHIBITION is -50.7%.

In the case of `Cc1ccc(N2CCC3(CC2)CCN(C2CCOCC2)CC3)nn1`, the INHIBITION is reported as -77.4%.

With `Cc1cc(NC(=O)N(C)CCN2CCN(c3ccccc3)CC2)on1`, the INHIBITION is -47.3%.

As for `Cc1noc(C)c1CNCC1CCN(CC(O)c2ccccc2)CC1` (centres undefined), the INHIBITION was 43.4%.

Consider `Cc1nc2ccccn2c1CC(=O)N[C@@H]1CC[C@@H](N2CCOCC2)[C@@H]1O`, for which the INHIBITION is recorded as -72.5%.
